Results as given in PubChem BioAssay AID624453 (National Center for Advancing Translational Sciences (NCATS), 2012).
Activity calls are given as the source filed them. Calls follow the shape of the dose curve; as a rule, active = well fitted curve in the direction sought with a large enough effect; inactive = no such curve, though single readings can be large or run the other way.

target: D(2) dopamine receptor (Homo sapiens) (UniProt P14416); assay: HTS Assay for Allosteric Antagonists of the Human D2 Dopamine Receptor: Hit Validation in primary assay; details: HEK293 TREx D2, calcium flux, dopamine EC80 antagonism; series mostly up to 41.8 µM
Sequence (P14416 whole entry, looked up): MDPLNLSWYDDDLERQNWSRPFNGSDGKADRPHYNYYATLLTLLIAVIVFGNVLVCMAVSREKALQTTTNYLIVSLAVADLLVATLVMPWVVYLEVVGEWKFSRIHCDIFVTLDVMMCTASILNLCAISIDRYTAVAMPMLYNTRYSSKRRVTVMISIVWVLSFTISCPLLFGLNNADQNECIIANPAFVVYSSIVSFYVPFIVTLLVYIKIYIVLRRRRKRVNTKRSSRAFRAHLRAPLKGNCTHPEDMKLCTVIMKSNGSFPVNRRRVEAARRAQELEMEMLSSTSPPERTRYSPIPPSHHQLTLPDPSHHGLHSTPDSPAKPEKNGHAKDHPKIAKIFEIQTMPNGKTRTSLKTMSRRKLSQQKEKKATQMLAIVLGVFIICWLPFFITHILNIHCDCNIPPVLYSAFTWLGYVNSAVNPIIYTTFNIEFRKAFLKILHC
Description: Dopamine receptors (DARs) are involved in the etiology and/or therapy of a number of neuropsychiatric and endocrine disorders. For instance, all receptor-based antiparkinsonian drugs work via stimulating the D2 DAR subtype whereas all FDA-approved antipsychotic agents are antagonists of this receptor. […] There are three different types of allosteric modulators that we are seeking, two of which will stimulate or augment receptor signaling, allosteric agonists and potentiators, while the third, allosteric antagonists, will attenuate receptor signaling. The present primary screening assay measures compound antagonism after an EC80 addition of dopamine by tracking calcium flux in a […], inducible Hek293 Trex D2 cell line. NIH Chemical Genomics Center [NCGC] NIH Molecular Libraries Probe Centers Network [MLPCN] MLPCN Grant: NS064831 Assay Submitter (PI): David Sibley
Freshly passaged cells are plated in 1536 well black, clear bottom plates at a density of 4000 cells/well in 3 ul of complete media containing 1x tetracycline inducer. After an overnight incubation at 30 C in 5% CO2, cells are loaded with 2 ul of the no wash Calcium Assay Kit (ABD Bioquest) and incubated at room temperature for 30 to 90 minutes before it's read.

Row | SMILES | outcome
1 | CC1=CC(=O)c2ccccc2C1=O | inactive
2 | CC(CCC(=O)O)C1CCC2C3CC[C@H]4CC(O)CC[C@@]4(C)C3CC[C@@]12C (some centres not stated) | inactive
3 | Cc1cc(C)nc(NS(=O)(=O)c2ccc(N)cc2)n1 | inactive
4 | O=C(O)c1cc(=O)c2ccccc2[nH]1 | inactive
5 | CC(C)c1c(O)ccc2c1CCC1[C@@](C)(C=O)CCC[C@@]21C (some centres not stated) | inactive
6 | CC1OC(OC2C(CO)OC(OC3C(CO)OC(O)C(O)C3O)C(O)C2O)C(O)C(O)C1NC1C=C(CO)C(O)C(O)C1O (configuration not stated) | inactive
7 | NCC1O[C@@H](OC2C(N)C[C@H](N)[C@@H](O[C@H]3OC(CO)C(O)C(N)C3O)C2O)C(N)C(O)C1O (some centres not stated) | inactive
8 | CC(C)(C)NCC(O)c1cc(O)cc(O)c1 (configuration not stated) | inactive
9 | COc1cc(OC)c2ccc(=O)oc2c1 | inactive
10 | COc1ccc2cc3[n+](cc2c1OC)CCc1cc2c(cc1-3)OCO2 | inactive
11 | CCCCCCCCCCCC1=C(O)C(=O)C=C(O)C1=O | inactive
12 | CC(=O)OC1CC2C(C)(C)C(O)CC(O)[C@@]2(C)C2CC[C@@]3(C)C(=CC(=O)OC3c3ccoc3)[C@]12C (some centres not stated) | inactive
13 | C[C@]12CCC3c4ccc(OS(=O)(=O)O)cc4CCC3C1CCC2=O (some centres not stated) | inactive
14 | O=C(OCc1ccccc1)c1ccccc1 | inactive
15 | COc1ccc(-c2c(O)c3c(OC)c4c(cc3oc2=O)OC(C)(C)C=C4)cc1 | inactive
16 | NS(=O)(=O)c1cc(C2(O)NC(=O)c3ccccc32)ccc1Cl (configuration not stated) | inactive
17 | CCCCNc1ccc(C(=O)OCCN(C)C)cc1 | inactive
